We go through 62 compounds from PubChem BioAssay AID463173 (ICCB-Longwood Screening Facility, Harvard Medical School, 2010).

Structures are written as SMILES. The whole screen tested about 52,000 compounds, of which about 1,700 (3.3%) were called active. Rule as the data show it: active = survival mostly below about 52% (no sharp cut-off); inactive = mostly above about 56%. Many of the other results were omitted from the sample, so actives are more common in it than they were.

This test deals with Wild type. Put plainly: growth inhibition of S. aureus wild type versus tarO mutant, primary screen, teichoic acid synthesis inhibitors, RN4220, OD600 (AID 463173). Conditions: S. aureus RN4220 wild type/DeltatarO growth, OD600, 18 h, stronger effect = lower value, screened at 18.75 µg/mL (by protocol).
Turning to `Nc1ccc(-c2ccc(N)cc2C(F)(F)F)c(C(F)(F)F)c1`, the survival is 117% (inactive). In the case of `CCCC(=O)Nc1cccc(-c2nc3ncccc3o2)c1` it was 88% (inactive); in that of `COc1ccc(C(=O)NCC(c2cccs2)S(=O)(=O)c2ccc(C)cc2)cc1` (configuration not stated), 143% (inactive); in that of `COc1cccc(-c2cc(C(=O)Nc3cnn(Cc4ccc(Cl)cc4Cl)c3)no2)c1`, 112% (inactive). For `COc1ccc(NC(=O)c2c(NC(=O)c3ccncc3)sc3c2CCC(C(C)(C)C)C3)cc1` (configuration not stated), the survival was 47% (inactive). On to `O=C(Nc1ccc2oc(-c3ccncc3)nc2c1)c1ccccc1Cl`, for which the survival is 73% (inactive). In the case of `COC(=O)c1c(NC(=O)CCCOc2ccccc2C)sc2c1CCC2` it was 4% (active); in that of `CCn1c(=O)c2cc(C(=O)N(CC(C)C)CC(C)C)sc2c2ccccc21`, -1% (active); in that of `COc1ccc(CNC(=O)CSc2ncc3c(n2)-c2ccc(Cl)cc2N(Cc2ccccc2)S3(=O)=O)cc1`, 22% (inactive).

As for `O=C(Nc1cccc(NC(=O)C2CCCO2)c1)c1ccco1` (configuration not stated), the survival was 102% (inactive).

Consider `COc1ccc(C2C=C(c3ccc(F)cc3)Nc3nc(-c4ccc(Cl)cc4)nn32)cc1` (configuration not stated), for which the survival was 105% (inactive). The same measure for `Cc1nn(C(=O)c2ccccc2)c(C)c1S(=O)(=O)N1CCCCCC1`: 80% (inactive); for `COc1cc(NC(=O)CN(C)S(=O)(=O)c2ccc3c(c2)CCCC(=O)N3)cc(OC)c1OC`: 81% (inactive).

With `Cc1ccc(CNC(=O)Cc2c(C(=O)O)c(C)cn2C)cc1`, the survival is 85% (inactive).

On to `CCc1cccc(NC(=O)CSc2ncc3c(n2)-c2ccccc2N(CC)S3(=O)=O)c1`, for which the survival is 95% (inactive). For `CCCCC(=O)Nc1ccc(NC(=O)C2CC2)nc1`, the survival is 101% (inactive). The same measure for `Cc1ccc2oc(=O)n(CCNC(=O)Nc3ccc(C)c(F)c3)c2c1`: 108% (inactive).

In the case of `CCCCn1c(COc2cccc(OC)c2)nc2ccccc21`, the survival was 88% (inactive).

Consider `Cc1cc(O)c(C(c2ccccc2)N2CCCCC2)c(=O)n1Cc1ccco1` (configuration not stated), for which the survival was 77% (inactive). Turning to `COc1ccc2oc(=O)c(C(=O)Nc3cccc(C(=O)O)c3)cc2c1`, the survival is 68% (inactive). The same measure for `Fc1ccc(C(c2nnnn2C2CCCC2)N2CCc3ccccc32)cc1` (configuration not stated): 122% (inactive); for `COC(=O)c1c(NC(=O)C(C)Oc2ccc(Cl)cc2Cl)sc2c1CCCC2` (configuration not stated): 57% (inactive). The same measure for `COc1ccc2c(c1)-c1nc(NC(=O)c3cccc(Br)c3)sc1CC2`: 54% (inactive); for `O=C(CSCc1cnn(-c2ccccc2)c1-n1cccc1)NCc1cccc(Cl)c1`: 91% (inactive); for `CCc1ccc(S(=O)(=O)NCc2nc3cccnc3n2Cc2ccccc2Cl)cc1`: 83% (inactive). In the case of `CCOC(=O)c1c(C)c(-c2ccccc2)n(CC(=O)Nc2ccc(OCC)cc2)c1C`, the survival was 82% (inactive). In the case of `Cc1nnc(SCC(=O)N(C2CCCCC2)C2CCCCC2)[nH]c1=O` it was 117% (inactive). In the case of `Cc1ccc(C)c(N2CCN(C(=O)c3ccc(NC(=O)c4nsc5ccccc45)cc3)CC2)c1` it was 63% (inactive). In the case of `COc1ccc(Cn2ccc3nc(C)c(C(=O)Nc4ccc(F)cc4)cc3c2=O)cc1` it was -3% (active); in that of `CC1=C(C(=O)Nc2ccc(C)cc2C)C(c2cccs2)n2nc(SCc3cccc(C)c3)nc2N1` (configuration not stated), 126% (inactive); in that of `Nc1c(-c2nc(-c3ccc4c(c3)OCO4)cs2)c2ccccn2c1C(=O)c1ccccc1`, 86% (inactive).

Turning to `COc1ccccc1CNC(=O)CC(c1ccc(C)cc1)N1Cc2ccccc2C1=O` (configuration not stated), the survival is 60% (inactive).

As to `CCOC(=O)c1ccc(N2CCN(c3cccc(OC)c3)CC2)c(NC(=O)Nc2ccc(OCC)cc2)c1`, the survival is -6% (active). The same measure for `N#CSc1cnc(NC2CCCCC2)s1`: 2% (active); for `Cc1cccc(N2CCN(S(=O)(=O)c3ccc4c(c3)CCCN4C(=O)C3CCC3)CC2)c1C`: 86% (inactive). The same measure for `COc1ccc(CNCCC(c2ccc(C)cc2)c2ccco2)cc1` (configuration not stated): 72% (inactive); for `COCCCNC(=O)CSC1=Nc2ccccc2C2=NC(CCC(=O)NCc3ccccc3OC)C(=O)N12` (configuration not stated): 73% (inactive). In the case of `COc1cccc(C(=O)Nc2ccccc2-c2nnc(-c3ccc(C(C)(C)C)cc3)o2)c1` it was 71% (inactive); in that of `CCn1c(COc2ccccc2)nnc1SCC(=O)CC(=O)Nc1ccccc1OC`, 100% (inactive); in that of `COc1ccc(Nc2ncnc3scc(-c4ccc(F)cc4)c23)cc1`, 79% (inactive).

`COc1ccc(CNC(=O)C(=O)NCC(c2ccc3c(c2)OCO3)N2CCOCC2)cc1` (configuration not stated): the survival is 80% (inactive).

On to `CCOc1ccc(Cn2c(-c3ccc(OCC)c(OC)c3)nc3ccccc32)cc1OC`, for which the survival was 94% (inactive).

With `CN(Cc1ccccc1)S(=O)(=O)c1ccc(F)c(C(=O)Nc2cccc(Cl)c2Cl)c1`, the survival was 159% (inactive). Take `Cc1ccc2oc(-c3ccc(Cl)c(NC(=O)c4cc5ccccc5o4)c3)nc2c1`: the survival was 66% (inactive).

On to `Cc1nn(C(C)(C)C)c(OC(=O)C(C)(C)C)c1Sc1ccccc1`, for which the survival was -9% (active). In the case of `O=C(Nc1cccc(Cl)c1)C(Cc1ccccc1)n1cccc1` (configuration not stated) it was 8% (active); in that of `CCOc1c(Cl)cc(CNc2ccc3[nH]c(=O)[nH]c3c2)cc1OC`, 88% (inactive).

On to `O=C(NCc1ccc2c(c1)CCN2C(=O)c1ccc(Cl)cc1)c1cccc(F)c1`, for which the survival was 55% (inactive).

As for `COc1ccc(-c2nc(SCC(=O)Nc3ccccc3)c(-c3ccc(F)cc3)[nH]2)cc1OC`, the survival was 58% (inactive). In the case of `CC1CCCN(c2nc3nonc3nc2Nc2cccc(Cl)c2)C1` (configuration not stated) it was 0% (active).

Take `O=C(NCCS(=O)(=O)N1CCN(c2ccc(F)cc2)CC1)c1cccc(C(F)(F)F)c1`: the survival is 72% (inactive).

As to `CCCCNC(=O)c1nn(-c2ccc(C)cc2)c(=O)n(C)c1=O`, the survival was 68% (inactive). Consider `CCc1ccc(C(=O)c2cn(CC(=O)Nc3ccc(OC)cc3)c3cc4c(cc3c2=O)OCCO4)cc1`, for which the survival is 89% (inactive). In the case of `COc1ccc(-c2cc(C(F)(F)F)nc(SCCC(=O)N3CCN(C)CC3)n2)cc1` it was 108% (inactive); in that of `COc1ccc(Cn2c(CO)cnc2SCC(=O)NCc2ccco2)cc1`, -6% (active). In the case of `CCOc1ccc(S(=O)(=O)NCCc2sc(-c3ccc(C)cc3)nc2C)cc1`, the survival is 73% (inactive). In the case of `Cc1cc(C)n(-c2nc3ccccc3nc2Nc2cc(Cl)ccc2C)n1` it was 131% (inactive); in that of `COc1cccc(N2CCN(C(=O)c3cnc4c(C)cccn4c3=O)CC2)c1`, 91% (inactive).

In the case of `COc1ccc(C)cc1NC(=O)CSc1nc2ccccc2nc1N1CCOCC1`, the survival is 72% (inactive).

`Cc1ccc(CCNC(=O)CCSCc2ccccc2Cl)cc1`: the survival is -3% (active). The same measure for `COC(=O)c1ccc(Cn2c(SCc3ccccc3F)nc3ccncc32)cc1`: 74% (inactive).

As for `Cc1c(NC(=O)C(C)(C)Oc2ccc(Cl)cc2)cccc1-c1nc2ncccc2o1`, the survival is -3% (active).
